Reference: PubChem BioAssay AID720651 (The Scripps Research Institute Molecular Screening Center, 2013)
Some of the results follow. Calls of active or inactive are those of the source. How the calls were made is not given here.

Test: molecules binding r(CAG) RNA repeats, late stage dose response, late-stage follow-up, biochemical, fluorescence, dose response, powder samples (AID 720651)
Conditions: r(CAG) RNA TO-PRO-1 dye displacement

Cc1noc(NS(=O)(=O)c2ccc(NC(=O)c3oc4ccc(F)cc4c3C)cc2)c1C
IC50: 1260 nM (active)
